Screening data: PubChem BioAssay, National Center for Advancing Translational Sciences (NCATS)
Only some compounds are listed: those with a hit (about 1.7% of all), similar ones and a draw of the others.
PTHR1 ag: PTHR1 (human) receptor agonism. HEK293 GP2 PTHR1 cells, GloSensor cAMP luminescence, 1 h. Q03431. 410,000 compounds, 0.075% hits. AID 743266. Potency, µM (titrated, usually from 115 µM), without a hit: top-dose activation, hits mostly activators; note: nearly all actives have a fitted effect of over 55% in size
Target sequence (Q03431 whole entry, looked up): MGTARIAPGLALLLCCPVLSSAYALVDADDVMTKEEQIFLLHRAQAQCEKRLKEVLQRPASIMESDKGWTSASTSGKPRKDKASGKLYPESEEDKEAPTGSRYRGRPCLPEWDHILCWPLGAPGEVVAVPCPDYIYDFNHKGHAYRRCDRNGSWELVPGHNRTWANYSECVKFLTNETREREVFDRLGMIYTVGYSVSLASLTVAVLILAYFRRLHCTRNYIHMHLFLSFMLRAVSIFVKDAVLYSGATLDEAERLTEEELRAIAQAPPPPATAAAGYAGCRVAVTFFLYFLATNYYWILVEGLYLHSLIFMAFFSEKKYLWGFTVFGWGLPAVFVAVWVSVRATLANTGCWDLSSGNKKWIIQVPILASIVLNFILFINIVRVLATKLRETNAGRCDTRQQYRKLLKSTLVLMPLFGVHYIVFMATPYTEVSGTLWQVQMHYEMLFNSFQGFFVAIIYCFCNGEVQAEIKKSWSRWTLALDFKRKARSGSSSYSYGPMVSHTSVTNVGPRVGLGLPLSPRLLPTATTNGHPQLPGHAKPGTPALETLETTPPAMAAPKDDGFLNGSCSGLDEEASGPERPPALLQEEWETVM
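HEK-293-derived GP2 cells expressing PTHR1 and a GloSensor cAMP reporter, 3,000/well, plated overnight, given luciferin plus IBMX (each 0.5 mM as added) for 1 h at 37 °C, then compound for 1 h at 37 °C. Luminescence was read after 15 min at room temperature.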
GLP1R inv ag: inverse agonists of human GLP-1 receptor; Potency, µM (series often up to 38.3 µM), for inactives: at the top dose activity change, negative = inhibition, usual class: inhibitors; AID 624417; 410,000 compounds, 1.6% hits; P43220; HEK293 GLP-1R CRE-luciferase, luminescence, 24 h; GLP-1R form is constitutively active; note: % is set by controls: 0 for no effect and ±100 for the full control effect; nearly all actives have a fitted effect of over 55% in size
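Assay principle: reduced luminescence from a cAMP-responsive reporter in HEK293 cells co-expressing a constitutively active GLP-1R. Conditions: 24 hr compound incubation, 37 deg C, 5% CO2.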
GLP1R ag: agonists of human GLP-1 receptor. HEK293 GLP-1R CRE-luciferase, luminescence, 4-6 h; cells express a hypersensitive GLP-1R form. P43220. 380,000 compounds, 0.007% hits. Potency, µM (top dose mostly 45.6 µM), for the others: at the top dose activation, usual class: activators; note: % of control where 0% means no effect
HEK293 tox: cytotoxic in the GLP-1 receptor inverse agonist counter-screen | 410,000 compounds, 0.13% hits | HEK293 cAMP-luciferase reporter cells, luminescence, 24 h | Potency, µM (highest dose often 38.3 µM), inactives show at the top dose activity change, negative = inhibition, most hits filed as inhibitors;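 note: loss of luciferase light is scored as toxicity; % is set by controls: 0 for no effect and ±100 for the full control effect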
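To flag toxic compounds, the library was rerun on cells for 24 hr at 37 deg C and 5% CO2. Viability-linked luminescence was captured 12 min after adding luciferase detection reagent.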
An asterisk follows results filed as active; [ ] = dose if it differs, or a comment. Calls come from the whole dose curve; as a rule, active = well fitted curve in the direction sought with a large enough effect; inconclusive = small, poorly fitted or top-dose-only effect, or another doubt; inactive = no such curve, though single readings can be large; an effect the other way counts as inactive or inconclusive. Potency is the fitted concentration of half-maximal effect.

`CC(C)C[C@@H](CN1CCC[C@@H]1CN1C(=S)NC[C@@H]1Cc1ccccc1)N1C[C@H](Cc2ccc(O)cc2)N(CC2CCCCC2)C1=S` gave PTHR1 ag -18%, GLP1R inv ag 29%, GLP1R ag 0% and HEK293 tox 1%.
CCOc1cc(/C=C2\SC(=S)N(Nc3ccccc3)C2=O)ccc1O was read as PTHR1 ag -86%, GLP1R inv ag inconclusive, GLP1R ag -3% and HEK293 tox -8%.
`COc1ccc(CNC(=O)c2ccc(Cn3c(=O)c4cccn4c4cccnc43)cc2)c(OC)c1` gave PTHR1 ag -2%, GLP1R inv ag 4% and HEK293 tox 6%.
Screening Cc1ccc(SCc2nc(-c3ccc(C(=O)NCC(C)c4ccccc4)cc3)oc2C)cc1 (stereo unspecified) returned PTHR1 ag inactive, GLP1R inv ag 4.5µM* and HEK293 tox 0%.
Cc1ccc(C(=O)n2nc(C)c(S(=O)(=O)N3CCOCC3)c2C)cc1 was read as PTHR1 ag 17%, GLP1R inv ag 9%, GLP1R ag -2% and HEK293 tox 7%.
For CCOC(=O)C1CCN(c2c(C(=O)c3ccc(OC)cc3)cnc3ccccc23)CC1 the results were PTHR1 ag inactive, GLP1R inv ag -27% and HEK293 tox 2%.
CCNC(=S)N/N=C/c1cc(C)ccc1C was read as PTHR1 ag 17%, GLP1R inv ag 4.5µM*, GLP1R ag -3% and HEK293 tox 5.6µM*.
CC1=NN(/C(=N\c2nnc(C)s2)Nc2ccc(C)cc2)[C@H](c2ccc(C)cc2)S1 was read as PTHR1 ag -24%[57.5 µM], GLP1R inv ag 10µM*, GLP1R ag -2% and HEK293 tox -13%.
Cc1ccc(-c2onc(C)c2C)cc1S(=O)(=O)Nc1cccc(Cl)c1C was read as PTHR1 ag -63%, GLP1R inv ag 10µM* and HEK293 tox inconclusive.
For CCOC(=O)c1sc(NC(=O)CCN2CCN(C)CC2)c(C(=O)OCC)c1C the results were PTHR1 ag inactive, GLP1R inv ag 11%, GLP1R ag 14% and HEK293 tox 3%.
COc1ccc2c(c1)[C@H]1[C@H](CO2)[C@H](c2ccccc2)[C@]2(C)C(=O)Nc3ccc(Br)cc3C(=O)N12 was read as PTHR1 ag -9%, GLP1R inv ag 5.6µM*, GLP1R ag -5% and HEK293 tox 24%.
CCOc1ccc(CCNC(=O)Cn2c(=O)c3cccn3c3ccc(F)cc32)cc1OCC was read as PTHR1 ag inactive, GLP1R inv ag 30% and HEK293 tox -2%.
`CCOC(=O)c1ccc(NC(=O)CCc2c(C)nc3c(c(C)nn3C(C)(C)C)c2C)cc1` gave PTHR1 ag -23%, GLP1R inv ag 7.9µM*, GLP1R ag -6% and HEK293 tox -22%.
C/C(=N\NC(=O)c1cc2ccccc2cc1O)c1cc2ccccc2o1 was read as PTHR1 ag -26%, GLP1R inv ag inconclusive, GLP1R ag -3% and HEK293 tox -1%.
`COc1cccc(NC(=O)Nc2cccc(C(=O)O)c2)c1` gave PTHR1 ag -34%, GLP1R inv ag 2µM*, GLP1R ag -3% and HEK293 tox 5%.
Screening CCCN(CCC)C(=O)C(CCC(=O)OCCCN1CCN(CCOC(=O)Cc2c(C)n(C(=O)c3ccc(Cl)cc3)c3ccc(OC)cc23)CC1)NC(=O)c1ccccc1 (stereo unspecified) returned GLP1R ag 0%.
COc1cccc(NC(=O)c2ccccc2)c1 was read as PTHR1 ag -3%, GLP1R inv ag 11%, GLP1R ag 10% and HEK293 tox 5%.
For Cc1ccc(CN2C(=O)CSC2c2ccccc2F)cc1 (stereo unspecified) the results were PTHR1 ag -1%, GLP1R inv ag 10µM*, GLP1R ag 11% and HEK293 tox 18%.
CCn1nnc2cc(C(=O)Nc3ccc(C)cc3Br)ccc21 was read as PTHR1 ag -4%, GLP1R inv ag 16% and HEK293 tox -2%.
`Cc1ccc2c(Cl)c(C)c(N3CCCCC3)nc2n1` gave PTHR1 ag inactive, GLP1R inv ag 7.1µM*, GLP1R ag 18% and HEK293 tox inconclusive.
`OC(c1ccccc1)C(NCCNCc1ccccc1)c1ccccc1` (stereo unspecified) gave PTHR1 ag inactive, GLP1R inv ag 7.9µM*, GLP1R ag 11% and HEK293 tox -2%.
COc1ccc([C@H]2C[C@@H](O)[C@H](n3cc(C4CC4)nn3)CN2CC2CCCCC2)cc1 was read as PTHR1 ag -29%, GLP1R inv ag 7.9µM*, GLP1R ag 6% and HEK293 tox -14%.
Screening COC1CC2CCC(C)[C@](O)(O2)C(=O)C(=O)N2CCCCC2C(=O)OC(C(C)CC2CCC(O)C(OC)C2)CC(=O)C(C)/C=C(/C)C(O)C(OC)C(=O)C(C)CC(C)C=CC=C/C=C\1C (stereo partly specified) returned GLP1R ag 1%.
`Oc1ccc(Cl)cc1C1=Nc2ccccc2N=C(c2cccc(Br)c2)C1` gave PTHR1 ag -6%, GLP1R inv ag 4% and HEK293 tox 1%.
Screening CCC(C(=O)Nc1cc(C)nn1-c1nc(C)cc(C)n1)c1ccccc1 (stereo unspecified) returned PTHR1 ag inactive, GLP1R inv ag 3.5µM*, GLP1R ag 19% and HEK293 tox inconclusive.
Screening Cc1ccc(S(=O)(=O)NCCSCc2ccccc2)cc1 returned PTHR1 ag inactive, GLP1R inv ag inconclusive, GLP1R ag 7% and HEK293 tox 70%.
COC(=O)[C@@]12C[C@@H](CC(=O)NCCCCc3ccccc3)C(=O)N(Cc3ccco3)C1=CCC(C)(C)C2 was read as PTHR1 ag -33%, GLP1R inv ag 10µM* and HEK293 tox -11%.
C=C(C)C(=O)OCC(=O)NCc1ccccc1 was read as PTHR1 ag 22%, GLP1R inv ag inconclusive, GLP1R ag 0% and HEK293 tox 11µM*.
For O=C(CNc1cccc(S(=O)(=O)N2CCCCCC2)c1)Nc1cccc([N+](=O)[O-])c1 the results were PTHR1 ag -36%, GLP1R inv ag 7.1µM*, GLP1R ag 2% and HEK293 tox inconclusive.
`Cc1ccccc1NC(=O)c1sc2nc3n(c(=O)c2c1C)N=C(c1ccccc1)CS3` gave PTHR1 ag inactive, GLP1R inv ag 9% and HEK293 tox 10%.
Screening C[C@H](CO)N1C[C@H](C)[C@H](CN(C)C(=O)Nc2ccc(F)cc2)OCc2ccccc2-c2c(n(C)c3ccccc23)C1=O returned PTHR1 ag -26%, GLP1R inv ag 10µM*, GLP1R ag -1% and HEK293 tox -22%.
Screening Fc1ccc(C(c2nnnn2CCc2ccccc2)N2CCCc3ccccc32)cc1 (stereo unspecified) returned PTHR1 ag -2%, GLP1R inv ag 2.8µM*, GLP1R ag -4% and HEK293 tox -8%.
For CC(C)Nc1ncnc2c1cnn2-c1ccccc1 the results were PTHR1 ag -76%, GLP1R inv ag -7%, GLP1R ag -1% and HEK293 tox 6%.
